Screen size: about 310,000 compounds; about 14,000 (4.5%) showed an effect of 50% or more. Effects have a minus sign here. The sample holds strong results, similar compounds and a random draw of the others, so the mix is not that of the screen.
biological target: human ether-à-go-go-related gene (hERG) potassium channel (human, UniProt Q12809); assay: primary screen, population patch clamp on CHO cells stably expressing hERG; higher = less effect of the substance
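Note: peak tail current of the secondary pulse compared with the same well before compound.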

human ether-à-go-go-related gene (hERG) potassium channel, sequence (Q12809 whole entry, looked up): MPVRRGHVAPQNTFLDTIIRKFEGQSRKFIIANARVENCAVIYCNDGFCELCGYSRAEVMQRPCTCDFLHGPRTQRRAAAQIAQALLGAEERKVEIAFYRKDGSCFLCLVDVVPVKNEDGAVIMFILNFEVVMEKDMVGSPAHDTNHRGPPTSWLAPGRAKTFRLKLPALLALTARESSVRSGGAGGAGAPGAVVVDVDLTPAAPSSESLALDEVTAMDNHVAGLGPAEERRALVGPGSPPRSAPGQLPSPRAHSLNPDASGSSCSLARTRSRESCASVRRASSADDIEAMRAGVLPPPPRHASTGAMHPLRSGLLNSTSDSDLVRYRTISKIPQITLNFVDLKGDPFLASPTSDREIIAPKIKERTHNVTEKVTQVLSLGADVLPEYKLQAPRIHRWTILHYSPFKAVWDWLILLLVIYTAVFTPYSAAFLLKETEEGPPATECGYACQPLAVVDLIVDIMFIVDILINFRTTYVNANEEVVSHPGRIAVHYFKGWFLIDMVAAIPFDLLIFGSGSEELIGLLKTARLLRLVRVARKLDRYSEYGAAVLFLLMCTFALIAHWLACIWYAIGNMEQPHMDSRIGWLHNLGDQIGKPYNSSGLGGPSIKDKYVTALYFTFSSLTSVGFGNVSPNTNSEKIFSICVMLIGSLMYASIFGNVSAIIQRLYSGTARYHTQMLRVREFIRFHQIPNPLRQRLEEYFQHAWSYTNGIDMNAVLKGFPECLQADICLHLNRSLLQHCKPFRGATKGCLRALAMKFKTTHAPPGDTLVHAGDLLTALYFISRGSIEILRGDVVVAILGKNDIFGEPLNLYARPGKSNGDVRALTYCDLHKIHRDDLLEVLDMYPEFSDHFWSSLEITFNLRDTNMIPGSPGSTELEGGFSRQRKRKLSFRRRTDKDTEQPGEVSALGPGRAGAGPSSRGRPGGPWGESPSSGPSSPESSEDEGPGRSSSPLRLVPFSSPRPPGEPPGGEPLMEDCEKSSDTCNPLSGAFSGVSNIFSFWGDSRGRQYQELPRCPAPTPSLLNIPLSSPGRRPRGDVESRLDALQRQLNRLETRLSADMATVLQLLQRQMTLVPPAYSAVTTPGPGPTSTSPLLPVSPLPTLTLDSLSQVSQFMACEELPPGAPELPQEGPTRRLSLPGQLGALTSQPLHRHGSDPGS

SMILES | hERG current change (%, negative = inhibition) at 10uM
Cc1ccc(S(=O)(=O)N2CCN(C(=O)c3ccco3)CC2)cc1 | 1.15%
CCOC(=S)N/C(=N\S(C)(=O)=O)c1ccccc1 | -2.92%
COc1ccc(NC(=O)C(=O)NCCN2CCN(C(=O)c3ccc(C)cc3)CC2)cc1 | -75.4%
CC(C)C(=O)Nc1nnc(Cc2c[nH]c3ccccc23)s1 | 28%
O=C(COC(=O)c1cc(Cl)ccc1O)NCCNC(=O)COC(=O)c1cc(Cl)ccc1O | 21.4%
CCN(CC(=O)NCc1ccc(Cl)cc1)C(=O)/C=C/c1ccc(Cl)c([N+](=O)[O-])c1 | -67.6%
COC(=O)C1C(=O)CC(C)(O)C(C(=O)OC)C1/C=C/c1ccccc1 (stereo not drawn) | -15.6%
COc1cccc(CNC(=O)CCC2CCCN(C(=O)c3cccc(Cl)c3)C2)c1 (stereo not drawn) | -20.9%
CN(C(=O)CSc1nnc(Cc2ccccc2F)n1N)C1CCS(=O)(=O)C1 (stereo not drawn) | 9.76%
O=C(c1cnc2n(c1=O)CCS2)N1CCN(c2ccc([N+](=O)[O-])cc2)CC1 | -63%
COC(=O)COc1ccc(S(=O)(=O)Nc2ccc(NC(C)=O)cc2)cc1C | 19.8%
CCN(CC)CCNC(=O)c1ccc(NC(=O)c2c(C)nn(-c3ccc(F)cc3)c2Cl)cc1 | -60%
CCOCCCNC(=S)NC1CC2CCC(C1)N2Cc1ccccc1 (stereo not drawn) | -23%
Br.C=CCN1CCc2cccc3c2[C@H]1Cc1ccc(O)c(O)c1-3 | -19.3%
Cc1cc(C)cc(N(CC(=O)NCc2cccnc2)S(C)(=O)=O)c1 | -1.95%
CC1CCCN(CCCNC(=O)CN2C(=O)CSc3ccc(S(=O)(=O)N4CCOCC4)cc32)C1 (stereo not drawn) | 19.5%
Cc1ccc(NC(=O)CN2CCC(NC(=O)c3cccc(F)c3)CC2)cc1C | -41.3%
COc1cccc(NC(=O)Nc2c(C)n(C)n(-c3ccccc3)c2=O)c1 | 3.91%
Cc1ccc(S(=O)(=O)N2CCN(c3ccccn3)CC2)cc1 | 4.96%
Cc1ccc(S(=O)(=O)CCNC(=O)Cc2ccccc2)cc1 | 26.9%
CCCCCOC(=O)C1=C(C)Nc2nnnn2C1c1ccc(OC)c(OC)c1OC (stereo not drawn) | -41.4%
CCOC(=O)c1c(CN2CCOCC2)n(-c2ccccc2)c2ccc(O)cc12 | -69.2%
Cc1ccc(OCCn2cc(/C=N/NC(=O)c3ccncc3)c3ccccc32)cc1 | -7.64%
O=C1C=C(c2cccc(CO)c2)C[C@@H](c2ccc(F)cc2)C1 | -45.3%
Cc1cccc(OS(=O)(=O)NC(=O)OCC2CCCN3CCCCC23)c1 (stereo not drawn) | 15.1%
O=C(NCCc1c[nH]c2ccccc12)/C(=C/c1ccco1)NC(=O)c1ccco1 | -42.5%

SMILES | hERG current change (%, negative = inhibition) at 10uM
O=C(CCn1nc(-c2ccc(Cl)cc2)ccc1=O)N1CCN(c2ccccc2)CC1 | -45.9%
O=C(NC(Cc1c[nH]c2ccccc12)C(=O)O)c1cccs1 (stereo not drawn) | 18.6%
COc1ccc(CN(CC2CCC(C(=O)O)CC2)C(=S)Nc2cccc(C)c2)cc1 (stereo not drawn) | -2.44%
O=C(CCNS(=O)(=O)c1cccs1)N1CCN(c2cccc(Cl)c2)CC1 | -10.3%
CC1CN(C)C(C)C/C1=N/Oc1ccccc1[N+](=O)[O-].Cl (stereo not drawn) | -26.5%
COc1cccc(CN2CCN(Cc3cc(OC)c(OC)c(OC)c3)CC2)c1OC.O=C(O)C(=O)O | -8.03%
CCCCNCCOc1ccccc1-c1ccccc1.O=C(O)C(=O)O | -28.2%
O=C(CN1CCN(Cc2ccccc2)CC1)N/N=C/c1ccccc1F | -29.3%
CCOc1ccc2[nH]c(=O)c(CN(CCCN3CCOCC3)Cc3nnnn3Cc3ccc(OC)cc3)cc2c1 | -60.9%
Cn1c(SCc2nc(-c3ccccc3)no2)nnc1-c1ccco1 | -18.4%
O=C(NCCc1c[nH]c2ccccc12)c1ccco1 | 3.71%
CCn1ncc(-c2ccnc3cc(C(=O)O)nn23)c1C | 12.6%
Cc1cc([N+](=O)[O-])nn1CCCC(=O)NCc1ccccc1 | -5.8%
O=c1[nH]c(-c2ccccn2)nc2ccccc12 | -3.46%
O=C(NCCCN1CCOCC1)c1ccc2c(c1)N(Cc1cccc(Cl)c1)C(=O)CS2 | -16.7%
COc1cccc(N2CCN(C(=O)CCc3nnc4ccc(N5CCCC5)nn34)CC2)c1 | -28.7%
O=C(N/N=C\c1cn(-c2ccccc2)nc1-c1ccccc1)c1ccc2c(c1)OCO2 | 11.3%
COc1cccc(C2=NOC(C(=O)N3CCN(C(=O)c4ccco4)CC3)C2)c1 (stereo not drawn) | -40.1%
Cc1cccc(N2N=C(C(=O)Nc3ccc(Cl)c(S(=O)(=O)N4CCOCC4)c3)CCC2=O)c1 | -52.4%
C=CCn1c(SCc2c(C(=O)OC)sc(N)c2C(=O)OC)nnc1-c1ccc(Br)cc1 | -65.4%
COc1ccc(OC)c(N(CC(=O)NCCSCc2ccco2)S(=O)(=O)c2ccccc2)c1 | -69.2%
COc1ccccc1CNC(=O)CCCOc1cc(=O)n(C)c2ccccc12 | 4.57%
O=c1cc(CSc2ccc(Cl)cc2)nc(-c2ccncc2)[nH]1 | 1.72%
C/C(=N/NC(=O)c1ccncc1)c1ccc2c(c1)OCO2 | 13.8%
Cc1cccn2c(=O)c3cc(C(=O)NCC(C)C)sc3nc12 | -3.21%
